Data on seven sequences can be found in paper PMC7862700, “An all-to-all approach to the identification of sequence-specific readers for epigenetic DNA modifications on cytosine”.

Common to all, as to assay: DAPPL (digital affinity profiling via proximity ligation, sequencing); 10 mM Tris-HCl pH 7.5, 50 mM NaCl, 1 mM DTT, 4% glycerol, room temperature, 30 min; GST-TFs on glutathione beads, 16-mer random dsDNA library, 0.1% formaldehyde crosslink after washing; high values mean tight binding
What all share (details): protein: recombinant; tags: N-terminal GST; dsDNA, one strand shown

One assay has as its target T1, FLI1 (Homo sapiens, UniProt Q01543 1-452).
T1 sequence: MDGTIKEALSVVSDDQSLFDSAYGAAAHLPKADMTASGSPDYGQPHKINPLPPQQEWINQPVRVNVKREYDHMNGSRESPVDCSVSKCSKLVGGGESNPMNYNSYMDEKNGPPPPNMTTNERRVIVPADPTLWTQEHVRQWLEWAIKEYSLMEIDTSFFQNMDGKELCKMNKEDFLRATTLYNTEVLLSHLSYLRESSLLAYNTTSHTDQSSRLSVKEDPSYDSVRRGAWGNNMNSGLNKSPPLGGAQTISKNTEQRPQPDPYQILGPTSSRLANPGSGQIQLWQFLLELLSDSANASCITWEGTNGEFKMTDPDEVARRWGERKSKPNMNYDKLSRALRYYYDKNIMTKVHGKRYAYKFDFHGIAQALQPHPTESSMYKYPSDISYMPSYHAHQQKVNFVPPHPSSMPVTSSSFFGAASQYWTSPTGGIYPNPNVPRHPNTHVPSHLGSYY
The method, boiled down:
(§1)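 A tag-only sample was pooled with DNA-barcoded human transcription factors that had been expressed in yeast as GST fusions and captured on glutathione beads. The pools were incubated for 30 min at room temperature with 200 nmole of a random double-stranded 16-mer DNA library in Tris/NaCl/DTT/glycerol buffer, then washed, crosslinked with 0.1% formaldehyde, proximity-ligated (BsaI/T4 ligase, 1 h, 37 °C), PCR-amplified and sequenced on an Illumina NextSeq500. Binding signal is each hexamer's read frequency for a factor divided by its frequency for the tag-only sample.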

The target in another assay is T2, ELK1 (Homo sapiens, UniProt P19419 1-428).
T2 sequence: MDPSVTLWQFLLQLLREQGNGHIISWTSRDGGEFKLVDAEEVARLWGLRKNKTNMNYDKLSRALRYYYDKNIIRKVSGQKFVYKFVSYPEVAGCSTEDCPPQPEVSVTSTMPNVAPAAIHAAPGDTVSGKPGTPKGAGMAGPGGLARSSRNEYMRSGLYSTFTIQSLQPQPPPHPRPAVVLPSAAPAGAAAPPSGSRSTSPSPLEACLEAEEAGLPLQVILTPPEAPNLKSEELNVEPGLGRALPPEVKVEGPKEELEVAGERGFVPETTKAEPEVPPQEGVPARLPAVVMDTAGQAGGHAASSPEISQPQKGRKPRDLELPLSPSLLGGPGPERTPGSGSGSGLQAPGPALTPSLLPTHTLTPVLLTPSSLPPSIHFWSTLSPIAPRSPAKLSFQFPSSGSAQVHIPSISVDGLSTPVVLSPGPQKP
The method, boiled down: as §1

The next assay concerns the target T3, GABPA (Homo sapiens, UniProt Q06546 1-454).
T3 sequence: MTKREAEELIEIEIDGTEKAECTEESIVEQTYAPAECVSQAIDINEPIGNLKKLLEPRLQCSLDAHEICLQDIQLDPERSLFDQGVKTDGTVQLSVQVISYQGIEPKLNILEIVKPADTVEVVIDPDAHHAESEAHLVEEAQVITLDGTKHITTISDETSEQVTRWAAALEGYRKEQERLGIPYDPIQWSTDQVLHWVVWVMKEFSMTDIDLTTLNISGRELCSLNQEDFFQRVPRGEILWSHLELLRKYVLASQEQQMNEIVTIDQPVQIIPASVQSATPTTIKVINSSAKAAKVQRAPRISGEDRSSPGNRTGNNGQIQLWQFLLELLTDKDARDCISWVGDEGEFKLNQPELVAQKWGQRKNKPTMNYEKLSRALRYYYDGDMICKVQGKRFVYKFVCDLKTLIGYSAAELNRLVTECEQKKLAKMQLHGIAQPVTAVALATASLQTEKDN
In short, it runs like this: as §1

For the next assay, the target named is T4, ERG (Homo sapiens, UniProt P11308 1-479).
T4 sequence: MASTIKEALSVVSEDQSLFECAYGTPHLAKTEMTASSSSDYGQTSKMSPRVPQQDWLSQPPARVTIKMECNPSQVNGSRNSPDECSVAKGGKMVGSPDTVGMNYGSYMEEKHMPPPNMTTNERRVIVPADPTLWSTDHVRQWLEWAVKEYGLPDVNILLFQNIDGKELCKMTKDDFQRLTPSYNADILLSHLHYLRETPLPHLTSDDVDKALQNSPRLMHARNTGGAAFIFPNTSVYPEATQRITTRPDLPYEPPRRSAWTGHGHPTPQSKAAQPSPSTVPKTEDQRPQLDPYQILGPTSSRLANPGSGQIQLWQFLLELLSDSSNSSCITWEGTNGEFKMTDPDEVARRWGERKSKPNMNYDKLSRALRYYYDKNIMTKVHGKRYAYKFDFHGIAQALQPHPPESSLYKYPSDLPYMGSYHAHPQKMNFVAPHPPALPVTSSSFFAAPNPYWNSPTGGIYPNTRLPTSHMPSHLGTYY
The method, boiled down: as §1

The target of the next assay is ELF1 (Homo sapiens, UniProt P32519 1-619). The method, boiled down:
as §1

For a further assay, the target named is T5, EHF (Homo sapiens, UniProt Q9NZC4 1-300).
T5 sequence: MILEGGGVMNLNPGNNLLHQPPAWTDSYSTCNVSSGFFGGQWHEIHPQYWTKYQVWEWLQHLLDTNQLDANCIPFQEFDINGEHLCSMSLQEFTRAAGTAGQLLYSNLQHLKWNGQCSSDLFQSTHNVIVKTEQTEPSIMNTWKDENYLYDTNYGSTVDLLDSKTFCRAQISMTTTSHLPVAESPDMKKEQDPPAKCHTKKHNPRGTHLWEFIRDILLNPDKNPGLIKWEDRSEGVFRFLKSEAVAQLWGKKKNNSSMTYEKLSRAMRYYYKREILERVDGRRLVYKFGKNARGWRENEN
In short, it runs like this:
as §1

The target in another assay is SPI1 (Homo sapiens, UniProt P17947 1-270). The method, boiled down: as §1
The next assay addresses SPIB (Homo sapiens, UniProt Q01892 1-262). In short, it runs like this:
as §1

The target in the next assay is T6, ELK3 (Homo sapiens, UniProt P41970 1-407).
T6 sequence: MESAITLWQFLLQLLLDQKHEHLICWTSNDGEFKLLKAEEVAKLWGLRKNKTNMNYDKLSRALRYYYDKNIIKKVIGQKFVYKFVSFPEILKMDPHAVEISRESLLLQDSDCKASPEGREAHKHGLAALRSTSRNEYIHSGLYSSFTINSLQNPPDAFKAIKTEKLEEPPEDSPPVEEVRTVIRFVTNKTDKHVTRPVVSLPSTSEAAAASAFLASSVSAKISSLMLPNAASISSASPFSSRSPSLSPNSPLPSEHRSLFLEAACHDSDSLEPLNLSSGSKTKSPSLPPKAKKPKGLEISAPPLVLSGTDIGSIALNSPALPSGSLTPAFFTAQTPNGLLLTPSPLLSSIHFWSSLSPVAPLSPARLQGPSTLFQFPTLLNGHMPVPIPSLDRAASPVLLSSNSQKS
In short, it runs like this: as §1

Chain of ELF1 (P32519 whole entry): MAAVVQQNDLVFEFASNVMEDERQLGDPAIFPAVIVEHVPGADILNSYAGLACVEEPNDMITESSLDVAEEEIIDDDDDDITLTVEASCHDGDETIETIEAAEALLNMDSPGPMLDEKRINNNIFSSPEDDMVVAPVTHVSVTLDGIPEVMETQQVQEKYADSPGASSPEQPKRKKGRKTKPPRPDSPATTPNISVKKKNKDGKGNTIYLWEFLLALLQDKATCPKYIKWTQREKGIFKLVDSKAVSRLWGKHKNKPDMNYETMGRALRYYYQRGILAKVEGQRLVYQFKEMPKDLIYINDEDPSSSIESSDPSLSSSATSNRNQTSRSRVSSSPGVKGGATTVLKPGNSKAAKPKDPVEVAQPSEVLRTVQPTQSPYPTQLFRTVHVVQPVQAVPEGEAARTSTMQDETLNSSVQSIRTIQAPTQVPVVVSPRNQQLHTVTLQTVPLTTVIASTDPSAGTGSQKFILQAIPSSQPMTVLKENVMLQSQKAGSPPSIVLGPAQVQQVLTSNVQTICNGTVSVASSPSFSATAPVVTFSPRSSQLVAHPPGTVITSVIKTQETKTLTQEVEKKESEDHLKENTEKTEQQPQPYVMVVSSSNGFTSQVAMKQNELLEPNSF
Chain of SPIB (Q01892 whole entry): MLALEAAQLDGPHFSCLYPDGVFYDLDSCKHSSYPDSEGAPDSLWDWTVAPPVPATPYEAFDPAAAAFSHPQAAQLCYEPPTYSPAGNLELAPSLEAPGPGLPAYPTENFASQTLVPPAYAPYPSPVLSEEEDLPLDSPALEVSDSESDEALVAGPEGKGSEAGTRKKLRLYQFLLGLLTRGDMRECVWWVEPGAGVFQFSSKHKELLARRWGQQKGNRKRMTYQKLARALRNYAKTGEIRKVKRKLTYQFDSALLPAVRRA

Consider CTTTAG, for which the binding signal with FLI1 is 1.27 fold enrichment (6-mer frequency, TF over GST control); with ELK1, 1.31 fold enrichment (6-mer frequency, TF over GST control); with GABPA it was 1.21 fold enrichment (6-mer frequency, TF over GST control); in the assay with ERG, 1.12 fold enrichment (6-mer frequency, TF over GST control); with ELF1, 1.19 fold enrichment (6-mer frequency, TF over GST control); in the assay with EHF, 1.08 fold enrichment (6-mer frequency, TF over GST control). For the same sequence, the binding signal in the assay with SPI1 was 1.28 fold enrichment (6-mer frequency, TF over GST control); with SPIB, 1.11 fold enrichment (6-mer frequency, TF over GST control); with ELK3 it was 1.11 fold enrichment (6-mer frequency, TF over GST control).

Turning to CATTCG, the binding signal with FLI1 was 1.25 fold enrichment (6-mer frequency, TF over GST control); with ELK1, 1.11 fold enrichment (6-mer frequency, TF over GST control); in the assay with GABPA, 1.17 fold enrichment (6-mer frequency, TF over GST control); in the assay with ERG, 1.21 fold enrichment (6-mer frequency, TF over GST control); with ELF1 it was 1.28 fold enrichment (6-mer frequency, TF over GST control); in the assay with EHF it was 1.08 fold enrichment (6-mer frequency, TF over GST control). Also, the binding signal is 1.26 fold enrichment (6-mer frequency, TF over GST control) with SPI1; 1.15 fold enrichment (6-mer frequency, TF over GST control) with SPIB; 1.24 fold enrichment (6-mer frequency, TF over GST control) in the assay with ELK3.

Take CGTTCA: the binding signal in the assay with FLI1 was 1.11 fold enrichment (6-mer frequency, TF over GST control); with ELK1 it was 1.24 fold enrichment (6-mer frequency, TF over GST control); with GABPA, 1.24 fold enrichment (6-mer frequency, TF over GST control); with ERG it was 1.09 fold enrichment (6-mer frequency, TF over GST control); with ELF1, 1.13 fold enrichment (6-mer frequency, TF over GST control); in the assay with EHF, 1.18 fold enrichment (6-mer frequency, TF over GST control). The binding signal is 1.16 fold enrichment (6-mer frequency, TF over GST control) with SPI1; 1.2 fold enrichment (6-mer frequency, TF over GST control) with SPIB; 1.07 fold enrichment (6-mer frequency, TF over GST control) in the assay with ELK3.

Consider GAAACT, for which the binding signal is 1.22 fold enrichment (6-mer frequency, TF over GST control) in the assay with FLI1; 1.21 fold enrichment (6-mer frequency, TF over GST control) with ELK1; 1.14 fold enrichment (6-mer frequency, TF over GST control) in the assay with GABPA; 1.11 fold enrichment (6-mer frequency, TF over GST control) with ERG; 1.18 fold enrichment (6-mer frequency, TF over GST control) with ELF1; 1.19 fold enrichment (6-mer frequency, TF over GST control) with EHF. For the same sequence, the binding signal with SPI1 was 1.2 fold enrichment (6-mer frequency, TF over GST control); in the assay with SPIB, 1.14 fold enrichment (6-mer frequency, TF over GST control); with ELK3 it was 1.22 fold enrichment (6-mer frequency, TF over GST control).

TCACAT: the binding signal in the assay with FLI1 is 1.23 fold enrichment (6-mer frequency, TF over GST control); with ELK1, 1.25 fold enrichment (6-mer frequency, TF over GST control); with GABPA it was 1.23 fold enrichment (6-mer frequency, TF over GST control); in the assay with ERG, 1.29 fold enrichment (6-mer frequency, TF over GST control); with ELF1, 1.32 fold enrichment (6-mer frequency, TF over GST control); with EHF, 1.27 fold enrichment (6-mer frequency, TF over GST control). In addition, the binding signal with SPI1 is 1.32 fold enrichment (6-mer frequency, TF over GST control); in the assay with SPIB, 1.19 fold enrichment (6-mer frequency, TF over GST control); with ELK3, 1.24 fold enrichment (6-mer frequency, TF over GST control).

For ACAACC, the binding signal is 1.25 fold enrichment (6-mer frequency, TF over GST control) with FLI1; 1.28 fold enrichment (6-mer frequency, TF over GST control) with ELK1; 1.21 fold enrichment (6-mer frequency, TF over GST control) in the assay with GABPA; 1.22 fold enrichment (6-mer frequency, TF over GST control) with ERG; 1.16 fold enrichment (6-mer frequency, TF over GST control) with ELF1; 1.29 fold enrichment (6-mer frequency, TF over GST control) with EHF. The binding signal is 1.2 fold enrichment (6-mer frequency, TF over GST control) in the assay with SPI1; 1.28 fold enrichment (6-mer frequency, TF over GST control) with SPIB; 1.28 fold enrichment (6-mer frequency, TF over GST control) with ELK3.

In the case of GTGCTA, the binding signal with FLI1 is 1.11 fold enrichment (6-mer frequency, TF over GST control); in the assay with ELK1 it was 1.09 fold enrichment (6-mer frequency, TF over GST control); in the assay with GABPA it was 1.04 fold enrichment (6-mer frequency, TF over GST control); with ERG it was 1.09 fold enrichment (6-mer frequency, TF over GST control); with ELF1, 1.12 fold enrichment (6-mer frequency, TF over GST control); with EHF, 1.03 fold enrichment (6-mer frequency, TF over GST control). The binding signal with SPI1 was 1.25 fold enrichment (6-mer frequency, TF over GST control); with SPIB it was 1.1 fold enrichment (6-mer frequency, TF over GST control); with ELK3 it was 1.14 fold enrichment (6-mer frequency, TF over GST control).
